# Source: a collection of fitness landscapes (doi:10.1038/s41467-024-54723-y)
# Whole data set: some 18,000 sequences, median “TetR repression strength (sort-seq, GFP reporter)” near 0.23, cut for the highest 2% near 0.68. Many of the other results were omitted from the sample, so the highest values are more common in it than they were.
# Target: TetR (class B, Tn10) (UniProt P04483)
# Experiment: TetR repression strength (sort-seq, GFP reporter) (relative to tetO2 = 1); higher = stronger repression
# Settings: E. coli
# Procedure, shortened: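 Three independent transformations of E. coli SIG10-MAX were made with a low-copy plasmid library randomizing eight operator positions between a constitutive promoter and sfGFP, with constitutive TetR. Following 5 h at 37 °C in LB plus 50 µg/mL chloramphenicol, 10^6 cells went through FACS into 13 fluorescence bins, and each bin was sequenced by Illumina. Repression strength was defined as the top bin index plus one minus the read-weighted mean bin, divided by the unaltered operator's value. Averages included only members reaching ≥30 reads in all replicates with a CV ≤0.5.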
# Sequence of TetR (class B, Tn10) (P04483 whole entry): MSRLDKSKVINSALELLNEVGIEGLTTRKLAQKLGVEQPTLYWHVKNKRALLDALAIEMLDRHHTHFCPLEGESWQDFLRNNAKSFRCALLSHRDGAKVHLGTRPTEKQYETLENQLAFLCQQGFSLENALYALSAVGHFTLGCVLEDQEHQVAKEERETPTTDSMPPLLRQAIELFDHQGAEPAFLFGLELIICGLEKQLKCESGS
row,Sequence,TetR repression strength
1,TCCCGTCTAGTACTCGAGA,0.262
2,TCCCTGGTAGTGACCGAGA,0.116
3,TCCCTTGCAGTGTACGAGA,0.204
4,TCCCCGACAGTTGCGGAGA,0.0545
5,TCCCGCAGAGTATGTGAGA,0.171
6,TCCCGAGGAGTGTTCGAGA,0.224
7,TCCCAACTAGTCCTGGAGA,0.278
8,TCCCGCGGAGTTTATGAGA,0.184
9,TCCCTTCGAGTTCTGGAGA,0.328
10,TCCCGGTAAGTGAGAGAGA,0.502
11,TCCCACCGAGTACGGGAGA,0.135
12,TCCCTGATAGTTCGAGAGA,0.244
13,TCCCAGGCAGTGCTTGAGA,0.113
14,TCCCGGCTAGTTAGCGAGA,0.485
15,TCCCGCCAAGTCCCGGAGA,1.1
16,TCCCCTTGAGTTGAGGAGA,0.707
17,TCCCGAGTAGTGAGGGAGA,0.242
18,TCCCGTCAAGTAGCCGAGA,1.02
19,TCCCTTCGAGTTCTCGAGA,0.207
20,TCCCGTTAAGTGCTAGAGA,0.685
21,TCCCCGTCAGTAGGCGAGA,0.243
22,TCCCCAGTAGTCTGAGAGA,0.0196
23,TCCCGCCGAGTAGTCGAGA,0.18
24,TCCCGGGCAGTCGTGGAGA,0.285

row,Sequence,TetR repression strength
1,TCCCGAGGAGTGCCAGAGA,0.547
2,TCCCGATCAGTGACTGAGA,0.427
3,TCCCCTTGAGTTTGTGAGA,0.323
4,TCCCTAGCAGTGAGAGAGA,0.376
5,TCCCTTTCAGTCGAGGAGA,0.369
6,TCCCGTCTAGTTAGAGAGA,0.224
7,TCCCGAATAGTCGACGAGA,0.165
8,TCCCAGTAAGTATCGGAGA,0.221
9,TCCCTCGTAGTGGATGAGA,0.206
10,TCCCTTAAAGTGAAGGAGA,0.097
11,TCCCAGGCAGTGCCGGAGA,0.748
12,TCCCAGTCAGTGAAAGAGA,0.62
13,TCCCGACTAGTCAGGGAGA,0.515
14,TCCCTTGGAGTAACAGAGA,0
15,TCCCCACGAGTTCAGGAGA,0.271
16,TCCCCTAAAGTGCGCGAGA,0.266
17,TCCCGCTAAGTGATAGAGA,0.69
18,TCCCGTGCAGTGATTGAGA,0.165
19,TCCCTAGGAGTACGCGAGA,0.226
20,TCCCCGGGAGTGTGGGAGA,0.207
21,TCCCACTCAGTTAGGGAGA,0.268
22,TCCCTGGGAGTCGAAGAGA,0.196
23,TCCCTGCTAGTTAGGGAGA,0.181
24,TCCCCTGTAGTCGGGGAGA,0.858

row,Sequence,TetR repression strength
1,TCCCATCTAGTGGGGGAGA,0.318
2,TCCCAGCAAGTATGGGAGA,0.71
3,TCCCTCGTAGTCTAAGAGA,0.142
4,TCCCTTTAAGTGCTGGAGA,0.3
5,TCCCGATGAGTGCTCGAGA,0.361
6,TCCCGTGCAGTCGTCGAGA,0.216
7,TCCCTGCGAGTAGTCGAGA,0.542
8,TCCCGAACAGTGTAGGAGA,0.0968
9,TCCCTTAAAGTACAGGAGA,0.125
10,TCCCTATCAGTGAATGAGA,0.781
11,TCCCCCATAGTTAGGGAGA,0
12,TCCCTATTAGTGATAGAGA,0.878
13,TCCCTTGCAGTTATAGAGA,0.461
14,TCCCTGAAAGTCTGCGAGA,0.134
15,TCCCGTCTAGTAGCAGAGA,0.634
16,TCCCCGGCAGTCGCAGAGA,0.207
17,TCCCAGTGAGTGATAGAGA,0.528
18,TCCCTTTTAGTGCCTGAGA,0.325
19,TCCCTGACAGTAGTAGAGA,0.541
20,TCCCTTGCAGTGATAGAGA,0.657
21,TCCCCGTAAGTTCCTGAGA,0.231
22,TCCCTTCCAGTTCACGAGA,0.325
23,TCCCGGTTAGTGCAAGAGA,0.415
24,TCCCTGGTAGTACGAGAGA,0.219

row,Sequence,TetR repression strength
1,TCCCAACCAGTAATGGAGA,0.713
2,TCCCATAGAGTACTGGAGA,0.169
3,TCCCAACAAGTGGATGAGA,0.243
4,TCCCGCAGAGTTGGCGAGA,0.186
5,TCCCTTATAGTGTAGGAGA,0.0398
6,TCCCGGGCAGTAGGCGAGA,1.05
7,TCCCGGATAGTGATCGAGA,0.33
8,TCCCGTGAAGTGGGCGAGA,0.0935
9,TCCCTAAAAGTGGAAGAGA,0.104
10,TCCCTAGTAGTTGGTGAGA,0.177
11,TCCCGGGTAGTTAATGAGA,1
12,TCCCTAACAGTGATGGAGA,0.278
13,TCCCTGAGAGTCGAAGAGA,1.18
14,TCCCGTCCAGTGTGTGAGA,0.22
15,TCCCAATCAGTGATAGAGA,0.785
16,TCCCGAGCAGTGCAGGAGA,0.226
17,TCCCGTCTAGTGTTTGAGA,0.371
18,TCCCGCTGAGTTAGGGAGA,0.929
19,TCCCTTGGAGTATATGAGA,0.119
20,TCCCCGGGAGTGGGCGAGA,0.993
21,TCCCTATGAGTGGTAGAGA,0.288
22,TCCCAGGAAGTCGTTGAGA,0
23,TCCCCCGGAGTGGGCGAGA,0.111
24,TCCCCTGAAGTCTTCGAGA,0

row,Sequence,TetR repression strength
1,TCCCACCAAGTGGGTGAGA,0.139
2,TCCCGAGCAGTGGAGGAGA,0.35
3,TCCCGCGTAGTGGTTGAGA,0.826
4,TCCCTGTGAGTGACGGAGA,0.115
5,TCCCTGCTAGTAGGAGAGA,0.415
6,TCCCGAACAGTGGGTGAGA,0.949
7,TCCCTGCTAGTGGGGGAGA,0.0729
8,TCCCAATCAGTCAAAGAGA,0.676
9,TCCCTACAAGTCATCGAGA,0.309
10,TCCCGGTGAGTCAAAGAGA,0.338
11,TCCCCATCAGTGAGCGAGA,0.19
12,TCCCTCGGAGTGGGAGAGA,0.217
13,TCCCCACAAGTGTCAGAGA,0.352
14,TCCCTTTCAGTAGCGGAGA,0.798
15,TCCCCTTGAGTCTGAGAGA,0.333
16,TCCCATTGAGTGCACGAGA,0.443
17,TCCCGGGCAGTCCTCGAGA,0.909
18,TCCCTTGGAGTCATGGAGA,0.307
19,TCCCACTGAGTGCCTGAGA,0.139
20,TCCCTGGCAGTGATAGAGA,0.489
21,TCCCGATCAGTGTTAGAGA,0.556
22,TCCCTATGAGTGTGGGAGA,0.223
23,TCCCCGGAAGTAGGCGAGA,0.186
24,TCCCAGGGAGTAGTTGAGA,0.0889

row,Sequence,TetR repression strength
1,TCCCTATCAGTGATTGAGA,0.939
2,TCCCATACAGTGCGCGAGA,0.394
3,TCCCTCAGAGTGTTAGAGA,0.248
4,TCCCGGCGAGTAGAGGAGA,0.248
5,TCCCTACCAGTGATCGAGA,0.593
6,TCCCAGTCAGTCTTTGAGA,0.726
7,TCCCGGCCAGTTAGAGAGA,0.129
8,TCCCTATCAGTAGGCGAGA,0.414
9,TCCCAGCTAGTTTCTGAGA,0.207
10,TCCCCTTGAGTATGTGAGA,0.409
11,TCCCAGCCAGTTATGGAGA,0.169
12,TCCCTCTCAGTTAGTGAGA,0.339
13,TCCCTTCGAGTCCGAGAGA,0.228
14,TCCCCCCGAGTACGTGAGA,0.839
15,TCCCTGGCAGTGTGTGAGA,0.164
16,TCCCTATTAGTAGTGGAGA,0.683
17,TCCCTTGTAGTCGGGGAGA,0.938
18,TCCCACTGAGTGAGAGAGA,0.473
19,TCCCTATCAGTGGCCGAGA,0.724
20,TCCCTCGAAGTGCTTGAGA,0.406
21,TCCCTTGCAGTATGAGAGA,0.157
22,TCCCGTGGAGTAGCAGAGA,0.169
23,TCCCGGGTAGTTAGTGAGA,0.166
24,TCCCGGGGAGTTACGGAGA,0.447

row,Sequence,TetR repression strength
1,TCCCTAAGAGTGGGCGAGA,0.157
2,TCCCTAGAAGTGACGGAGA,0.153
3,TCCCTATCAGTGAAAGAGA,0.784
4,TCCCATTTAGTGATCGAGA,0
5,TCCCTGTGAGTTGGTGAGA,0.656
6,TCCCCACTAGTGGCGGAGA,0.514
7,TCCCGACGAGTACATGAGA,0.629
8,TCCCGAGGAGTGGCTGAGA,0.0686
9,TCCCACCAAGTCAATGAGA,0.943
10,TCCCTTATAGTAGGCGAGA,0.0601
11,TCCCAGCTAGTGAGTGAGA,0.716
12,TCCCGTTCAGTGAACGAGA,0.617
13,TCCCTTCAAGTTTCAGAGA,0.837
14,TCCCTCATAGTGGGCGAGA,0.213
15,TCCCCACCAGTATCAGAGA,0.697
16,TCCCTCTCAGTGCTTGAGA,0.661
17,TCCCTATCAGTGGAAGAGA,0.722
18,TCCCCGGGAGTCCACGAGA,0.252
19,TCCCTAGAAGTCCTAGAGA,0.0793
20,TCCCTTGAAGTATCGGAGA,0.146
21,TCCCGGGAAGTAGGCGAGA,0.849
22,TCCCTATCAGTCCCGGAGA,0.4
23,TCCCGTACAGTATAGGAGA,0.0753
24,TCCCTGTTAGTGCCAGAGA,0.193

row,Sequence,TetR repression strength
1,TCCCTGGGAGTGTGTGAGA,0.182
2,TCCCCAGTAGTGGGCGAGA,0.963
3,TCCCCGACAGTGACCGAGA,1.08
4,TCCCTAACAGTTACAGAGA,0.203
5,TCCCGCTGAGTGCCAGAGA,0.341
6,TCCCTTTCAGTCCCAGAGA,0.0305
7,TCCCGGTTAGTAATTGAGA,0.345
8,TCCCGGACAGTCCGTGAGA,0.196
9,TCCCGACCAGTGCAGGAGA,0.805
10,TCCCTGAGAGTTCGCGAGA,0.0305
11,TCCCGCTGAGTAATGGAGA,0.218
12,TCCCTAAGAGTCCTCGAGA,0.353
13,TCCCTATCAGTGATCGAGA,0.868
14,TCCCCAAAAGTGGGGGAGA,0.196
15,TCCCGTGCAGTGCTAGAGA,0.38
16,TCCCTTTCAGTCATCGAGA,0.53
17,TCCCTAGTAGTAAGCGAGA,0.136
18,TCCCTGGTAGTTGCTGAGA,0.189
19,TCCCGGGAAGTTGTGGAGA,1.1
20,TCCCGCTCAGTTGGGGAGA,0.186
21,TCCCGGGCAGTGATAGAGA,0.571
22,TCCCTGTCAGTAATCGAGA,0.535
23,TCCCTTTTAGTATACGAGA,0.242
24,TCCCTAGTAGTACTGGAGA,0.176

row,Sequence,TetR repression strength
1,TCCCATATAGTGTACGAGA,0.0769
2,TCCCTCTCAGTGACAGAGA,0.607
3,TCCCGGTAAGTGGCTGAGA,1.11
4,TCCCCATCAGTGCTGGAGA,0.157
5,TCCCCCAGAGTTAACGAGA,0.207
6,TCCCGAGCAGTAACAGAGA,0.752
7,TCCCGTGGAGTTGACGAGA,0.0573
8,TCCCCCGCAGTGCATGAGA,0.385
9,TCCCTATGAGTACGAGAGA,0.291
10,TCCCAGAGAGTGGAAGAGA,0.148
11,TCCCTTGGAGTCGTTGAGA,0.304
12,TCCCGGTCAGTAGGCGAGA,1.01
13,TCCCGCCGAGTCCCGGAGA,0.317
14,TCCCCTGCAGTATTAGAGA,0.211
15,TCCCAATGAGTAGGGGAGA,0.0811
16,TCCCCATAAGTGATTGAGA,0.42
17,TCCCTGTTAGTGCTCGAGA,1.15
